The text below walks through data of PubChem BioAssay (NCI).

This is part of a sample that, as a whole, favours compounds with a hit. Of some 83,000 tested, about 20% had one in any assay.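 96-well plates, one dose, 48 hours. Percent growth reported; active if below 10.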 A number with no mark means an inactive call. Active and inactive are the calls of the source.

Holding throughout (experiment): NCI-60 one-dose screen, 48 h (100 = growth as untreated, 0 = no growth, -100 = all killed)
The subject of assay [1] is NCI-H23 lung. To be noted: 10 µM unless noted.
Assay [2] deals with NCI-H226 lung. To be noted: 10 µM unless noted.
The test system of assay [3] is NCI-H322M lung. The following applies: 10 µM unless noted.
Assay [4] deals with HOP-62 NSCLC. To be noted: 10 µM unless noted.
Assay [5] concerns HOP-92 NSCLC. To be noted: 10 µM.
The test system of assay [6] is NCI-H522 lung. To be noted: 10 µM.
The test system of assay [7] is A549/ATCC NSCLC. The following applies: 10 µM unless noted.
Assay [8] relates to 786-0 renal. To be noted: 10 µM unless noted.
For assay [9], the system named is COLO 205 colon. To be noted: 10 µM unless noted.

On to `Oc1ccc([S+](c2ccc(O)cc2)c2ccc(O)cc2)cc1`, for which the growth in [1] was 106%; in assay [2], 88.3%; in [3], 95.3%; in assay [4] it was 94.3%; in assay [5], 92.2%; in assay [6] it was 112%. For the same compound, the growth in assay [7] is 98.7%; in [8] it was 106%; in assay [9], 102%.

Consider `N#Cc1c(N)nc(Nc2nc3ccccc3[nH]2)nc1-c1ccc(Cl)cc1`, for which the growth is 101% in assay [1]; 81.2% in assay [2]; 117% in [3]; 112% in assay [4]; 78.4% in assay [5]; 90.4% in assay [6]. In addition, the growth in [7] was 105%; in [9] it was 94.7%.

`COc1cc(/C=C/C(=O)/C=C(/C=C/c2ccc(OC(C)=O)c(OC)c2)OB(F)F)ccc1OC(C)=O`: the growth was 61.5% in assay [1]; 87.1% in [2]; 99.6% in [3]; 103% in [4]; 62.5% in [5]; 16.8% in [6]. Besides, the growth is 82.7% in assay [7], 80.7% in [8] and 71.2% in assay [9].

As for `CCCCCN1CCN(C(CC(=O)c2ccccc2)C(=O)c2ccccc2)CC1` (configuration not stated), the growth in assay [1] was 98.8%; in assay [2], 103%; in [3], 101%; in [4] it was 101%; in assay [5], 83.4%; in [6] it was 1.49% (active). Besides, the growth is 101% in [7], 102% in assay [8] and 55.1% in [9].

For `COc1ccc(-c2nc(SCC(C)C)nc(Nc3ccc(C)cc3)c2C#N)cc1`, the growth in assay [1] was 73.9%; in assay [2], 65.6%; in assay [3], 52.9%; in [4] it was 88.5%; in assay [5], 73.9%; in [6], 81.4%. Also, the growth in [7] was 52.6%; in assay [8], 24.4%; in assay [9] it was 46.6%.

For `CC(C)(C)C(=O)OCOP(=O)(OCOC(=O)C(C)(C)C)C1CC(O)N(O)C1=O` (configuration not stated), the growth in [1] is 21%; in assay [2], 71.6%; in [3], 30.5%; in assay [4], 35.7%; in assay [5], 28.2%; in [6], 8.02% (active). Also, the growth is 64.3% in assay [7], 14.5% in assay [8] and 45% in assay [9].

On to `CC(=O)N(N=O)c1ccc([N+](=O)[O-])cc1Cl`, for which the growth was 34% in assay [1]; 68.3% in assay [2]; 74.3% in assay [3]; 97% in assay [4]; 31.6% in assay [5]; 61.7% in [7]. In addition, the growth was 74.1% in assay [8] and 97.6% in [9].

For the compound `O=C1c2cc([N+](=O)[O-])ccc2-c2cc(Cl)c(NC(=O)C(F)(F)F)cc21`, the growth in assay [1] is 95.3%; in assay [2] it was 101%; in assay [3] it was 103%; in [4] it was 106%; in assay [5], 99.4%; in assay [6] it was 113%. Moreover, the growth in assay [7] was 108%; in [8], 108%; in assay [9], 95.9%.

As for `COc1ccc(CNCCCN2C(=O)c3ccc4c5c(ccc(c35)C2=O)C(=O)N(CCCNCc2ccc(OC)c(OC)c2OC)C4=O)c(OC)c1OC`, the growth in [1] is -74.8% (active); in assay [2] it was -64.7% (active); in assay [3], -60.5% (active); in assay [4], -44.3% (active); in assay [5], -43.5% (active); in assay [6] it was -88.6% (active). Also, the figures for the growth in [7], in assay [8] and in assay [9] were -89.4% (active), -78.8% (active) and -43.9% (active), respectively.

On to `CCCCCCNC(=O)Oc1ccc(/C(=C(/C)Cc2ccc(OC)cc2)c2ccc(OCCN3CCCCC3)cc2)cc1`, for which the growth was 90.9% in assay [1]; 92% in [2]; 89.5% in [3]; 91.2% in assay [4]; 60.5% in [5]; 85.6% in [6]. Moreover, the values for the growth in assay [7], in assay [8] and in [9] were 77.6%, 78.5% and 79.4%, respectively.

Turning to `CN1C(=O)C(=Cc2coc3ccc(Br)cc3c2=O)C(=O)N(C)C1=O`, the growth is 94.5% in [1]; 97.2% in [2]; 124% in assay [3]; 94.5% in assay [4]; 81.3% in [5]; 95% in assay [6]. The growth in assay [7] is 97.8%; in assay [8], 112%; in assay [9] it was 106%.

For the compound `COc1ccc(-c2nc(N)n(C(=S)Nc3ccccc3)n2)cc1`, the growth in assay [1] is 92.2%; in [2], 92.6%; in assay [3], 101%; in assay [4], 87.3%; in assay [5] it was 85.8%; in assay [6], 88.5%. In addition, the growth was 102% in [7], 105% in [8] and 105% in [9].

For the compound `O=C1CSC(c2ccccc2Cl)N1c1nnc(-c2ccncc2)o1` (configuration not stated), the growth in [1] is 85.9%; in assay [2], 93.9%; in [3], 105%; in assay [4], 90.2%; in [5], 95.9%; in [7] it was 101%. Further, the growth in assay [8] was 93.6%.

On to `O=C(O)c1ccc(-c2nn(-c3ccc(C(=O)O)cc3)cc2CNc2ccc(Br)cc2)cc1`, for which the growth is 106% in assay [1]; 115% in assay [2]; 100% in assay [3]; 104% in assay [4]; 102% in assay [5]; 85.4% in assay [6]. For the same compound, the results for the growth in [7], in [8] and in assay [9] were 101%, 102% and 108%, respectively.
